From PubChem BioAssay (NCATS)
Records with an inconclusive call do not appear. Calls of active or inactive are those of the source. Unless noted, calls come from the whole dose curve; as a rule, active = well fitted curve in the direction sought with a large enough effect; inconclusive = small, poorly fitted or top-dose-only effect, or another doubt; inactive = no such curve, though single readings can be large; an effect the other way counts as inactive or inconclusive.

Assays:
[1] = S16 Schwann cell PMP22 intronic element firefly luciferase assay (AID 624032); note: nearly all actives have a fitted effect of over 30% in size; note: potency is the fitted concentration of half-maximal effect
Outline: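 Rat S16 Schwann cells stably carrying firefly luciferase driven by a PMP22 intronic element, in 10% FBS, treated 24 h at 37 C. ONE-Glo luminescence normalized to PTC124 control and DMSO (0%); curves classed by r2, magnitude and activity.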

[2] = S16 Schwann cell PMP22 intronic element beta-lactamase assay (AID 624044; calls by dose curve; note: nearly all actives have a fitted effect of over 15% in size); conditions: S16 rat Schwann cells, PMP22 element beta-lactamase FRET, 24 h; ratio activity, negative = inhibition: at 38.3 µM (top of the series) unless noted
Outline: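 Rat S16 Schwann cells with beta-Lac driven by a PMP22 intronic element, compound-treated 24 h at 37 °C. LiveBLAzer FRET B/G read: 460 nm normalized to potassium clavulanate vs DMSO; 535 nm FRET as viability; concentration-effect curves classified.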

[3] = test system: 7G8; experiment: qHTS profiling for inhibitors of Plasmodium falciparum proliferation (AID 504749); note: nearly all actives have a fitted effect of over 60% in size; note: potency is the fitted concentration of half-maximal effect; conditions: P. falciparum in erythrocytes, SYBR Green DNA, 72 h; series mostly up to 12.8 µM
Outline: (§1)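 P. falciparum-infected erythrocytes (0.3% parasitemia, 2.5% hematocrit) incubated with compound 72 h at 37 C, 5% CO2. Parasite DNA detected by SYBR Green after lysis, overnight at room temperature; normalised to 0.29 uM artemisinin and DMSO.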

[4] = test system: CP185; experiment: as above; conditions: P. falciparum in erythrocytes, SYBR Green DNA, 72 h; series mostly up to 28.7 µM
Outline: as §1

[5] = test system: CP194; experiment: as above; conditions: P. falciparum in erythrocytes, SYBR Green DNA, 72 h; series mostly up to 28.7 µM
Outline: as §1

[6] = test system: CP238; experiment: as above; conditions: P. falciparum in erythrocytes, SYBR Green DNA, 72 h; series mostly up to 28.7 µM
Outline: as §1

[7] = test system: CP265; experiment: as above; conditions: P. falciparum in erythrocytes, SYBR Green DNA, 72 h; series mostly up to 12.8 µM
Outline: as §1

[8] = test system: CP286; experiment: as above; conditions: P. falciparum in erythrocytes, SYBR Green DNA, 72 h; series mostly up to 28.7 µM
Outline: as §1

[9] = test system: CP291; experiment: as above; conditions: P. falciparum in erythrocytes, SYBR Green DNA, 72 h; series mostly up to 28.7 µM
Outline: as §1

[10] = test system: CP305; experiment: as above; conditions: P. falciparum in erythrocytes, SYBR Green DNA, 72 h; series mostly up to 28.7 µM
Outline: as §1

[11] = test system: CP335; experiment: as above; conditions: P. falciparum in erythrocytes, SYBR Green DNA, 72 h; series mostly up to 12.8 µM
Outline: as §1

[12] = test system: DIV14; experiment: as above; conditions: P. falciparum in erythrocytes, SYBR Green DNA, 72 h; series mostly up to 28.7 µM
Outline: as §1

[13] = test system: DIV17; experiment: as above; conditions: P. falciparum in erythrocytes, SYBR Green DNA, 72 h; series mostly up to 28.7 µM
Outline: as §1

[14] = test system: DIV30; experiment: as above; conditions: P. falciparum in erythrocytes, SYBR Green DNA, 72 h; series mostly up to 28.7 µM
Outline: as §1

[15] = test system: Dd2; experiment: as above; conditions: P. falciparum in erythrocytes, SYBR Green DNA, 72 h; series mostly up to 28.7 µM
Outline: as §1

[16] = test system: HB3; experiment: as above; conditions: P. falciparum in erythrocytes, SYBR Green DNA, 72 h; series mostly up to 28.7 µM
Outline: as §1

[17] = test system: P93_24; experiment: as above; conditions: P. falciparum in erythrocytes, SYBR Green DNA, 72 h; series mostly up to 28.7 µM
Outline: as §1

[18] = test system: PAD; experiment: as above; conditions: P. falciparum in erythrocytes, SYBR Green DNA, 72 h; series mostly up to 28.7 µM
Outline: as §1

[19] = test system: PC26; experiment: as above; conditions: P. falciparum in erythrocytes, SYBR Green DNA, 72 h; series mostly up to 28.7 µM
Outline: as §1

[20] = molecular target: Bile acid receptor (Homo sapiens) (UniProt Q96RI1); experiment: qHTS assay for small molecule antagonists of farnesoid X receptor signaling (AID 588526; calls by dose curve)
Outline: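 Antagonist mode: titrated compounds tested against chenodeoxycholic acid stimulation (normalized to 50 uM CDCA and DMSO) in GeneBLAzer HEK293T cells for 16 h. Beta-lactamase read by CCF4 fluorescence; IC50 from Hill fits.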

Measured: Potency

Chain of Bile acid receptor (Homo sapiens) (Q96RI1 whole entry, looked up): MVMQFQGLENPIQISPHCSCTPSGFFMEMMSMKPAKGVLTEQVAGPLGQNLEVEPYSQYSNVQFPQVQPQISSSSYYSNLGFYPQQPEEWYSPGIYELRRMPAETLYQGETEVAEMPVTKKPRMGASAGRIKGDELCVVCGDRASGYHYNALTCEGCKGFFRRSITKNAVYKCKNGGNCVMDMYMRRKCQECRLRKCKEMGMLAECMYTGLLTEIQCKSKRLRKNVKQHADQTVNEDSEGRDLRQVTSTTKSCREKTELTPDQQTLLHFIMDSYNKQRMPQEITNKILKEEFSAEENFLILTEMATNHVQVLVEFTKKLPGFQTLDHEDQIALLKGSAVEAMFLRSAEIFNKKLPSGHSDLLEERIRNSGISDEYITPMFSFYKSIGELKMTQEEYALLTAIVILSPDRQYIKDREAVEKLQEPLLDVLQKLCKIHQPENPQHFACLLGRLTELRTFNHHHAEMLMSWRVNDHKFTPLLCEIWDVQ

C=CC1CN2CCC1CC2C(OC(=O)OCC)c1ccnc2ccc(OC)cc12 (stereo not given)
active: [3] 2.51 µM | [4] 8.91 µM | [5] 6.01 µM | [6] 8.91 µM | [7] 5.01 µM | [8] 5.01 µM | [9] 12 µM | [10] 9.53 µM | [11] 9.53 µM | [12] 6.01 µM | [13] 13.5 µM | [14] 9.53 µM | [15] 5.01 µM | [16] 6.31 µM | [17] 7.94 µM | [18] 6.31 µM | [19] 6.01 µM
inactive: [1] | [2]

COc1nc(NC(C)C)nc(NC(C)C)n1
inactive: [20]

COc1cc2c(cc1OC)[C@@]13CCN4CC5=CCOC6CC(=O)N2C1[C@H]6[C@@H]5C[C@@H]43 (stereo not given in full)
inactive: [1] | [2] | [3] | [4] | [5] | [6] | [7] | [8] | [9] | [10] | [11] | [12] | [13] | [14] | [15] | [16] | [17] | [18] | [19]

CNC(C)[C@@H](O)c1ccccc1 (stereo not given in full)
inactive: [1] | [2] | [4] | [5] | [6] | [7] | [8] | [9] | [10] | [11] | [12] | [13] | [14] | [15] | [16] | [17] | [18] | [19]

CNc1ccc(C(=O)CC(O)CCC(C)C2OC(=O)CC(O)CC(=O)CC(O)CC(O)CC(O)CC(O)CC3(O)CC(O)C(C(=O)OC)C(CC(O[C@@H]4OC(C)C(O)C(N)C4O)/C=C/C=C/C=C/C=C/C=C/C=C/C=C/C2C)O3)cc1 (stereo not given in full)
inactive: [3] | [4] | [5] | [6] | [7] | [8] | [9] | [10] | [11] | [12] | [13] | [14] | [15] | [16] | [17] | [18] | [19]

O=C(O)COc1cc(Cl)c(Cl)cc1Cl
inactive: [20]

CNC(=O)Oc1cccc2c1OC(C)(C)O2
inactive: [20]

CCC(C)C1O[C@]2(C=CC1C)CC1CC(C/C=C(\C)[C@H](OC3CC(OC)C(O[C@H]4CC(OC)[C@@H](O)C(C)O4)C(C)O3)[C@@H](C)/C=C/C=C3\COC4C(O)C(C)=C[C@H](C(=O)O1)[C@@]34O)O2 (stereo not given in full)
active: [3] 10 µM | [4] 11.2 µM | [5] 12 µM | [7] 8.91 µM | [9] 10.7 µM | [10] 12 µM | [11] 6.75 µM | [12] 12 µM | [13] 12 µM | [15] 11.2 µM | [19] 7.57 µM
inactive: [2]

CC(C)CC(CN)CC(=O)O (stereo not given)
inactive: [1] | [2]

COP(N)(=O)SC (stereo not given)
inactive: [20]

CC([C@H](O)c1ccccc1)N(C)C (stereo not given in full)
active: [3] 11.2 µM
inactive: [1] | [2] | [4] | [5] | [6] | [7] | [8] | [9] | [10] | [11] | [14] | [16] | [17] | [18] | [19]

CCS(=O)CCSP(=O)(OC)OC (stereo not given)
inactive: [20]

CCCCSP(=O)(SCCCC)SCCCC
inactive: [20]

O=C1C=C2C=CC3C[C@@]2(O1)C1CCCCN31 (stereo not given in full)
active: [1] 0.51 µM | [3] 8.91 µM | [6] 11.2 µM | [8] 11.2 µM | [13] 15.1 µM | [14] 13.5 µM | [15] 11.2 µM | [16] 11.2 µM | [17] 12.6 µM | [18] 12.6 µM
inactive: [12]
